Screening data from PubChem.
KDM5B inhibitor – inhibitors of human KDM5B histone demethylase; KDM5B demethylase, FDH-coupled NADH fluorescence (FDH is formaldehyde dehydrogenase); Potency, µM (doses to about 57.7 µM), hits mostly inhibitors; 220,000 tested, 2.6% active; active = well fitted inhibition curve with a large enough effect; inconclusive = small, poorly fitted or top-dose-only effect; inactive = no such curve, though single readings can be large or run the other way; also: potency is read from the fitted curve at half-maximal effect; 0% is about no effect; nearly all actives have a fitted effect of over 70% in size
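KDM5BΔAP (200 nM final) in 50 mM HEPES pH 7.5, 0.01% Tween-20 was preincubated 10 min at RT with compound over a concentration range. Substrate mix (H3K4me3 12.5 µM, α-KG 25 µM, Fe²⁺, ascorbate, NAD⁺, FDH) was added, and NADH fluorescence change over 30 min gave dose-response curves.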
IP6K1 inhibitor – blocks human inositol hexakisphosphate kinase 1; 140,000 tested, 0.81% active; IP6K1 kinase, ADP-Glo luminescence, 2 h; stronger effect = lower value; activity change, % (series mostly up to about 58 µM); AID 1645851; Q92551; in the data active = activity change below about -25%; also: % is scaled to controls: 0 for no effect and ±100 for the full control effect
Target sequence (Q92551 whole entry, looked up): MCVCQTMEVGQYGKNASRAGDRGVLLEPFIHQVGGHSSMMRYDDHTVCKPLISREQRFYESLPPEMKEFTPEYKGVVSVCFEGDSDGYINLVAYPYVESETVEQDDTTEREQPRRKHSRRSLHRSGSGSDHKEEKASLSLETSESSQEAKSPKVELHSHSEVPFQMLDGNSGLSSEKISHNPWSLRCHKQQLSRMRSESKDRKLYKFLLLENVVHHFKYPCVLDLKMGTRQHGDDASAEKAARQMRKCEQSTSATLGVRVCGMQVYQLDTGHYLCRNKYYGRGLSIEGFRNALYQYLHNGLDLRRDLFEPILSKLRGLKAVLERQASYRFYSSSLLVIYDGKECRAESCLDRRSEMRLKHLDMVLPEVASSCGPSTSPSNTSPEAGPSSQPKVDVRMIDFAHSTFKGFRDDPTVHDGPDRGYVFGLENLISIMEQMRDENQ
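ADP-Glo luminescence measures ADP made by human IP6K1 during a 2 h RT reaction with ATP/IP6 (mix at 1.3 mM/130 uM); top library doses 57.5 and 19.1 uM final.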
An asterisk follows results filed as active. This is a sample that favours compounds with a hit; in the whole collection about 2.8% have one here.

What do the screens show for `N#Cc1cccnc1-c1ccc(C(=O)N2CCC(NC(=O)c3ccc(Cl)nc3)CC2)cc1`?
IP6K1 inhibitor: 3

Results for C[C@@]1(O)CCN(c2ncccc2C(=O)c2nccs2)C[C@@H]1O ?
KDM5B inhibitor: inactive; IP6K1 inhibitor: 2

How did Oc1ccc(-c2nc(C3CC3)nc3c2CCN(Cc2ccsc2)CC3)cc1 do in these assays?
IP6K1 inhibitor: 22

What do the screens show for `Cc1ccc(-c2ccc3nnc(CNC(=O)CSc4ccncc4)n3n2)cc1`?
KDM5B inhibitor: 28µM*; IP6K1 inhibitor: -11

What do the screens show for `CC1=C[C@@H](CN2CCN(C)CC2)[C@H](C(C)C)C[C@H]1Cc1nnc(-c2ccc(N(C)C)cc2)o1`?
KDM5B inhibitor: inconclusive; IP6K1 inhibitor: -4

How did O=c1ncn(CC2CC2)c2ccc(-c3ccc(Cl)cc3)nc12 do in these assays?
KDM5B inhibitor: 40µM*; IP6K1 inhibitor: 2

What do the screens show for `COCCNc1ncc(-c2ccc(O)c(OC)c2)c2c1OCC2`?
KDM5B inhibitor: 35µM*; IP6K1 inhibitor: 28

How did O=C(CNC(=O)c1ccc(-c2cnc3ccccc3c2)cc1)NCc1ccccc1 do in these assays?
IP6K1 inhibitor: 7

Results for COc1ccc(OC)c(CNC(=O)C2(CCO)CCN(c3ncccn3)C2)c1 (centres undefined) ?
KDM5B inhibitor: inconclusive; IP6K1 inhibitor: 4

What do the screens show for `COc1ccccc1Cn1c(=O)c(C(=O)NCc2cccs2)nc2cccnc21`?
IP6K1 inhibitor: 14

Results for COc1ccc(-c2cc(C(=O)N3CCOCC3)c3c(C4CCNC4)nn(C)c3n2)cc1 (centres undefined) ?
KDM5B inhibitor: 79µM*; IP6K1 inhibitor: 1

Results for CCN(CC)c1cc(CCC(=O)NCCCN2CCOCC2)ccn1 ?
KDM5B inhibitor: 25µM*; IP6K1 inhibitor: -7

How did CNC(=O)c1cc(-c2cnn(C)c2)cc2c1OCCN2Cc1cccnc1 do in these assays?
KDM5B inhibitor: 40µM*; IP6K1 inhibitor: -11

How did O=C1NC(C(=O)N2CCN(c3ccccn3)CC2)Cn2cccc21 (centres undefined) do in these assays?
IP6K1 inhibitor: -9

What do the screens show for `O=C(NC1CCCC1)C1(CCO)CCN(c2ncccn2)C1` (centres undefined)?
KDM5B inhibitor: inconclusive; IP6K1 inhibitor: 2

Results for CSc1ccc(-c2cccc(CN3CCC(N[S+](=O)([O-])c4cccc(C(F)(F)F)c4)CC3)c2)cc1 ?
IP6K1 inhibitor: -1

What do the screens show for `Cc1ccc(C(=O)COC(=O)c2ccccc2C(=O)c2ccc(-c3ccccc3)cc2)cc1`?
KDM5B inhibitor: inactive

Results for O=C(NCC1Cn2cccc2CN1Cc1ccccc1)c1n[nH]c2ccccc12 (centres undefined) ?
KDM5B inhibitor: 14µM*; IP6K1 inhibitor: -15

How did CC(C)COC(=O)N1C[C@H](C(N)=O)[C@H]2c3ccccc3N(CC3CC3)C(=O)[C@]21C do in these assays?
IP6K1 inhibitor: -1

What do the screens show for `O=C(NCC(=O)N1CCCCC1)c1cccc(-c2ccsc2)c1`?
IP6K1 inhibitor: 0

How did COc1cc([N+](=O)[O-])ccc1NC(=O)c1nc2ccccc2n(C)c1=O do in these assays?
KDM5B inhibitor: inactive; IP6K1 inhibitor: 17

How did O=C1CC2(CCN(C(=O)c3cnn4ccccc34)CC2)CN1Cc1ccccc1 do in these assays?
KDM5B inhibitor: 20µM*; IP6K1 inhibitor: 5

Results for COC[C@@H]1CN(c2ncccn2)C[C@H]1C(=O)NCc1ccccn1 ?
KDM5B inhibitor: 14µM*; IP6K1 inhibitor: 7

How did CNC(=O)C1C(=O)NCC12CCN(C(=O)c1ccc(C(C)(C)C)cc1)CC2 (centres undefined) do in these assays?
IP6K1 inhibitor: 1

What do the screens show for `CC(C)=CCC1(CO)CCCN(CC(=O)N2CCCCCC2)C1` (centres undefined)?
KDM5B inhibitor: inactive; IP6K1 inhibitor: -6

What do the screens show for `CC1(CCCCc2ccccc2)COc2ccc(C(=O)NCCN3CCOCC3)cc2N1` (centres undefined)?
KDM5B inhibitor: 35µM*; IP6K1 inhibitor: -8

How did CCc1c(C)cc(C(=O)N[C@H]2CCOC[C@H]2C2CCOCC2)c(=O)n1C do in these assays?
KDM5B inhibitor: 25µM*; IP6K1 inhibitor: 25

How did COc1ccc(C)cc1NC(=O)CC(C)(C(=O)O)c1ccccc1 (centres undefined) do in these assays?
KDM5B inhibitor: inactive

What do the screens show for `Cc1ccc(-c2cccc(CN3CCCC(NC(=O)c4c(C)noc4C)C3)c2)cc1Cl` (centres undefined)?
IP6K1 inhibitor: 1

Results for Cc1ccc(CN2CCC3(CC2)CCN(Cc2ccco2)CC3CO)s1 (centres undefined) ?
KDM5B inhibitor: inactive; IP6K1 inhibitor: -1

Results for COCCCNC(=O)c1ccc2c(c1)C(O)CCCCCN2CCOC (centres undefined) ?
KDM5B inhibitor: inconclusive; IP6K1 inhibitor: 5

How did COc1ccccc1-c1nc2nccc(-c3ccc4c(c3)OCCCO4)n2n1 do in these assays?
KDM5B inhibitor: 14µM*; IP6K1 inhibitor: -3

Results for COc1ccccc1-c1ccc(CN2CCCCC2C(=O)NCC(F)(F)F)cc1 (centres undefined) ?
IP6K1 inhibitor: 26
